Experimental data from PubChem BioAssay AID1490 (National Center for Advancing Translational Sciences (NCATS), 2009).
Screen size: about 310,000 compounds; about 11,000 (3.5%) were called active. Roughly 4% stayed inconclusive and do not appear here. Calls come from the whole dose curve; as a rule, active = well fitted inhibition curve with a large enough effect; inconclusive = small, poorly fitted or top-dose-only effect, or another doubt; inactive = no such curve, though single readings can be large or run the other way. The sample as a whole holds a higher share of actives than the screen did.

Biological target: 4'-phosphopantetheinyl transferase ffp (Bacillus subtilis) (UniProt Q9F4F7)
Test: qHTS Assay for Inhibitors of Bacillus subtilis Sfp phosphopantetheinyl transferase (PPTase);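 note: the enzyme is Sfp with the accession as filed and its product quenches rhodamine fluorescence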;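 for largest response in the series, negative = inhibition: 0% = enzyme reaction without inhibitor and -100% = no enzyme wells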
Conditions: Biochemical Sfp PPTase activity
Text: Assay Submitter: Michael Burkart, University of California, San Diego
Screening Center PI: Austin, C.P.
Screening Center: NIH Chemical Genomics Center [NCGC]
The covalent attachment of a phosphopantetheinyl (4'-PP) arm to a variety of synthases and other proteins is a key posttranslational protein modification. The 4'-PP is installed on the proteins post-translationally from coenzyme A (CoA) on a conserved serine residue by action of phosphopantetheinyl transferase (PPTase) enzymes. Phosphopantetheinylation is essential for synthase activity, and removal of the PPTase gene precludes natural product synthesis in microorganisms, or in the case of fatty acid biosynthesis, renders the organism unviable. PPTase enzymes belong to a distinct structural superfamily. Within bacteria, these enzymes are grouped into two classes based upon primary structure, the AcpS-Type and Sfp-Type PPTases.
Sfp-type PPTases, corresponding to an activator of surfactin production in Bacillus subtilis, are responsible for modifying type I polyketide and nonribosomal peptide synthases of prokaryotes. Sfp-type PPTases are responsible for the activation of a variety of pathogen-associated virulence factors. Among these compounds are toxins such as mycolactone from Mycobacterium ulcerans, siderophores such as vibriobactin from Vibrio cholerae or mycobactin from Mycobacterium tuberculosis, as well as the mycolic acids which form the waxy cell wall of Mycobacteria. The biosyntheses of these natural products are considered attractive targets for drug design.
In search of small molecule Sfp-PPTase inhibitors, a fluorescence quenching assay was developed for detection of Bacillus subtilis Sfp-PPTase enzymatic activity in a miniaturized high-throughput format. The consensus ybbr acceptor peptide […] was N-terminally labeled with Black Hole Quencher-2 (BHQ-2) and used in combination with rhodamine-labeled coenzyme A as a co-substrate.
Inhibition of Sfp-PPTase was detected by recording the fluorescence intensity change over a 30-minute reaction period at a 525 nm excitation and 598 nm emission. Reagents were supplied by Michael Burkart and Timothy Foley, University of California at San Diego.
This BioAssay deposition is for validation of the developed Sfp-PPtase assay.
Assay Buffer: 50 mM Hepes-Na pH 7.6, 10 mM MgCl2, 0.01% Nonidet P-40, and 0.01% BSA.
3 uL of Sfp-PPTase enzyme (final concentration 15 nM) and 1 uL of substrate mixture (final concentration for rhodamine-CoA and BHQ-2-YbbR 5 uM and 12.5 uM, respectively) dispensed in columns 1, 2, 5 - 48. Columns 1 and 2 used to generate neutral control (uninhibited reaction)
Three uL of reagents, consisting of buffer (in columns 3 and 4 as negative control) and Sfp-PPTase (in columns 1, 2, 5 - 48) were dispensed into 1,536-well Greiner black solid bottom plate. Compounds (23 nL) were transferred via Kalypsys pintool equipped with 1,536-pin array. The plate was incubated for 15 min at room temperature, followed by the addition of 1 uL substrate to start the reaction. The plate was then centrifuged at 1000 rpm for 15 seconds, and the fluorescence intensity recorded on a ViewLux High-throughput CCD imager (Perkin-Elmer) using standard BODIPY optics (525 nm excitation and 598 nm emission). The plate was then incubated for 30 minutes, and a second read on the ViewLux was performed. The fluorescence intensity difference over the 30-minute period was used to calculate the respective reaction rate for each well.
Potency is the fitted concentration of half-maximal effect.

Compound | largest response in the series, negative = inhibition | Potency
O=C(c1cccc(F)c1)N1CCC2(CC1)CCN(c1ccccc1)CC2 | 2.37% (inactive) | –
O=S(=O)(NC(=S)Nc1ccccc1)c1ccc(F)cc1 | – | 20 µM (active)
CCOC(=O)c1ccc(NC(=O)Cc2cccs2)cc1 | 0.409% (inactive) | –
Cc1ccc(OCCCC(=O)Nc2ccc(S(=O)(=O)Nc3cc(C)nc(C)n3)cc2)cc1 | 5.46% (inactive) | –
CCN(C(=O)CSc1ncn[nH]1)c1cccc2ccccc12 | – | 39.8 µM (active)
O=C(CC1SC(=Nc2ccccc2)N(Cc2ccccn2)C1=O)Nc1cccc(Cl)c1 (centres undefined) | – | 44.7 µM (active)
CCOC(=O)c1ccccc1CN1C(=O)c2ccccc2S1(=O)=O | -2.27% (inactive) | –
Cc1ccccc1CN1C[C@@H]2C[C@@H](c3ccc4nsnc4c3)N3CCC[C@@]23C1=O | 7.31% (inactive) | –
Cc1nnnn1/C(=C\c1ccccc1)C(=O)OCC(=O)N1CC2(C)CC1CC(C)(C)C2 (centres undefined) | – | 50.1 µM (active)
Cc1cc(SCC(=O)c2ccccc2)nc(SCC(=O)c2ccccc2)n1 | 11.4% (inactive) | –
CN(c1ccc(O)cc1)c1nc(-c2cccnc2)cs1 | 0.24% (inactive) | –
COCCNc1ncnc2ccc(-c3cccnc3)cc12 | 6.73% (inactive) | –
Cc1cccc(Nc2nc(-c3ccccc3)cs2)n1 | -27.9% (inactive) | –
CCC(=O)Nc1ccc(-c2ccc(N3CCCCC3)nn2)cc1 | 14.4% (inactive) | –
Cn1c(CC(=O)Nc2ccc(F)cc2)nnc1SCC(=O)NC1CCCCC1 | 16% (inactive) | –
CCOc1ccc(S(=O)(=O)N2CCC(C(=O)NCc3ccccn3)CC2)cc1Cl | 5.52% (inactive) | –
Fc1ccc(COc2cccc(-c3n[nH]c(=S)o3)c2)cc1 | – | 39.8 µM (active)
Cc1onc(C(=O)NN)c1C(=O)N1CCN(C(c2ccccc2)c2ccccc2)CC1 | 1.91% (inactive) | –
CN1C(=O)CN2CCc3ccccc3C2c2cc(Cl)ccc21 (centres undefined) | 11% (inactive) | –
COc1ccc(CNC(=O)C2CCN(C(=O)c3ccccc3)CC2)cc1 | 8.47% (inactive) | –
CCCS(=O)(=O)Nc1ccc(-c2cn3c(n2)SCC3)cc1 | -22.5% (inactive) | –
CC(C)[C@@H](OCc1ccccc1)[C@H](C)/C=N\OC[C@@H](C)[C@H](OCc1ccccc1)C(C)C | 6.88% (inactive) | –
COc1ccc(S(=O)(=O)n2nc(C)c(S(=O)(=O)N3CCOCC3)c2C)cc1 | 8.67% (inactive) | –
O=C(CC1C(=O)NCCN1C(=O)c1ccc([N+](=O)[O-])cc1)Nc1cccc(Cl)c1 (centres undefined) | 5.33% (inactive) | –

Compound | largest response in the series, negative = inhibition | Potency
O=C(Nc1ccncc1)Nc1ccc(F)cc1 | 14.5% (inactive) | –
CCOc1ccc(-n2c(SCC(N)=O)nnc2-c2ccco2)cc1 | 27.1% (inactive) | –
O=c1[nH]c(-c2cccs2)nc2ccccc12 | -0.0388% (inactive) | –
COC(=O)c1ccc2ccccc2c1OC1OC(CO)C(O)C(O)C1NC(C)=O (centres undefined) | 4.77% (inactive) | –
CCCCn1c(N)c(N(CC)C(=O)c2ccccc2C(F)(F)F)c(=O)[nH]c1=O | 6.91% (inactive) | –
CC1CCN(C(=S)c2ccc(-c3ccc(Cl)cc3Cl)o2)CC1 | – | 50.1 µM (active)
Cc1cc2c(cc1S(=O)(=O)CCC(=O)NCc1ccccc1)OCC(=O)N2 | 18.5% (inactive) | –
O=C(Cn1nnc(-c2ccccc2)n1)N/N=C/c1ccc(-c2ccc(Cl)cc2)o1 | 25.9% (inactive) | –
COc1ccc(CC(=O)N/N=C/c2cc([N+](=O)[O-])cc(Br)c2O)cc1 | 23.5% (inactive) | –
O=C(c1ccccc1)N1CCN(c2ccc([N+](=O)[O-])c(NCc3ccco3)c2)CC1 | 10.8% (inactive) | –
CCCOc1cccc(C(=O)NCCCNC(=O)c2cccnc2)c1 | 1.7% (inactive) | –
Cc1cc(C)n(-c2nc(O)cc(=O)[nH]2)n1 | – | 15.8 µM (active)
CCOC(=O)c1c(NC(=S)NC)sc2c1CCCC2 | 7.02% (inactive) | –
Cc1cc(Cl)ccc1C(=O)C1CCCN(C(=O)c2nonc2C)C1 (centres undefined) | 1.34% (inactive) | –
Cc1ccc(C(=O)O)cc1NC(=O)c1ccc(Cn2nc(C)c(Cl)c2C)o1 | – | 56.2 µM (active)
Cc1ncn(C23CC4CC(CC(O)(C4)C2)C3)n1 | 17.6% (inactive) | –
CCOc1cccc(/C=N/N2C(=O)CSC2=S)c1O | – | 10 µM (active)
Cc1nnc(N/N=C/c2cccs2)[nH]c1=O | – | 89.1 µM (active)
COc1cccc(C2CC(c3cccs3)=NN2C(=O)CSC2=NCCS2)c1OC (centres undefined) | -16% (inactive) | –
CCN(C(=O)c1cc([N+](=O)[O-])ccc1NCc1cccnc1)c1ccccc1 | -0.174% (inactive) | –
Cc1cccc(OCc2ccc(C(=O)Nc3ccc(F)cc3)cc2)c1 | 10.4% (inactive) | –
CC(=O)N1CC[n+]2c(-c3ccc([N+](=O)[O-])cc3)csc21 | – | 5.62 µM (active)
Cc1cc(=O)[nH]c(N/N=C/c2c(C)nn(-c3ccccc3Cl)c2Cl)n1 | -9.72% (inactive) | –
Cc1[nH]c2ccc(C(=O)N3CCN(C)CC3)cc2c1C | 9.64% (inactive) | –

Compound | largest response in the series, negative = inhibition | Potency
Cc1ccc2sc(NNC(=O)c3ccc4c(c3)OCCO4)nc2c1C | – | 28.2 µM (active)
CCCn1c(SCC(=O)c2ccc3c(c2)OCCO3)nnc1C(C)C | – | 79.4 µM (active)
CCc1cc(=O)oc2c(C)c(OCC(=O)N3CC[C@@]4(O)CCCC[C@H]4C3)ccc12 | 6.44% (inactive) | –
CC1CCCN(CCOCCOc2ccccc2-c2ccccc2)C1 (centres undefined) | -31.6% (inactive) | –
CC(C)(C)C(=O)CSc1nc2ccccc2o1 | 7.38% (inactive) | –
CC(NS(=O)(=O)c1ccc(Br)cc1)C(=O)NCC1CCCO1 (centres undefined) | 16.5% (inactive) | –
CCN(CC)C(=O)CN(c1cccc([N+](=O)[O-])c1)S(=O)(=O)c1ccccc1 | 19.8% (inactive) | –
CC(=O)Nc1ccc(NC(=O)CC2CCCC2)cc1 | 1.03% (inactive) | –
Cc1ccc(C(=O)OCC(=O)NC(=O)Cc2ccccc2)c(O)c1 | 15.9% (inactive) | –
CN(C(=O)COC(=O)CNC(=O)C12CC3CC(CC(C3)C1)C2)c1ccccc1 | 0.528% (inactive) | –
O=C(COc1ccc(Cl)cc1)NCCS(=O)(=O)N1CCN(c2ccc(F)cc2)CC1 | -3.01% (inactive) | –
CCc1c(C)nc(N)n2c(SCC(=O)NC3CCCCC3)nnc12 | 11.3% (inactive) | –
COc1ccc(CCN2C(=O)C3CC=C(C)CC3C2=O)cc1OC (centres undefined) | 7.59% (inactive) | –
CC(C)(C)c1cc(=O)n2c(nc3ccccc32)[nH]1 | 30.5% (inactive) | –
COC(=O)N/N=C/c1ccc(-c2ccc(Cl)c(Cl)c2)o1 | -3.69% (inactive) | –
CC(OC(=O)CN1C(=O)COc2ccccc21)C(=O)NCc1ccc(F)cc1 (centres undefined) | 16.7% (inactive) | –
O=C(CNC(=O)C1COc2ccccc2O1)N/N=C/c1cc(Br)c(O)c(Br)c1 (centres undefined) | 1.24% (inactive) | –
CC(=O)N1CCOc2ccc(S(=O)(=O)N3CCC(C(=O)Nc4ccccc4F)CC3)cc21 | 2.67% (inactive) | –
Cc1cccc(C)c1NC(=O)COC(=O)c1ccccc1O | -13% (inactive) | –
O=C(c1cn(-c2ccccc2)nc1-c1cc2ccccc2oc1=O)N1CCOCC1 | -5.03% (inactive) | –
CCCCNC(=O)c1ccccc1NC(=O)c1ccccc1N(C)S(C)(=O)=O | – | 50.1 µM (active)
Cc1cc(=O)oc2c1ccc1ccccc12 | 3.98% (inactive) | –
C/C(=N\NC(N)=S)c1ccncc1 | – | 79.4 µM (active)
CN(CC(=O)NCc1ccncc1)S(=O)(=O)c1ccc(Br)cc1 | 13.4% (inactive) | –

Compound | largest response in the series, negative = inhibition | Potency
Cc1ccc(-c2ccc(/C=C(\C#N)C(N)=S)o2)c([N+](=O)[O-])c1 | – | 35.5 µM (active)
COc1ccc(C(=O)NN2C(=O)C3C(c4ccccc4)C=CC(c4ccccc4)C3C2=O)cc1 (centres undefined) | 33.4% (inactive) | –
O=C(N/N=C/c1cc2c(cc1Br)OCO2)C1COc2ccccc2O1 (centres undefined) | 0.904% (inactive) | –
CC(=O)Nc1cccc(C(=O)OCN2C(=O)c3ccccc3C2=O)c1 | 7.23% (inactive) | –
CCN(CC)C(=O)COc1coc(CN2CCN(Cc3ccccc3)CC2)cc1=O | 12.6% (inactive) | –
O=C(NCCc1cccc(F)c1)C1CCCN(c2nc3ccccc3s2)C1 (centres undefined) | -6.45% (inactive) | –
CC(C)(C)c1ccc(C(=O)N2CCC(C(=O)N3CCCCC3)CC2)cc1 | 4.51% (inactive) | –
COc1ccc(-c2csc(Cc3nc(O)cs3)n2)cc1 | -23.9% (inactive) | –
CCN(CC)S(=O)(=O)c1cc([N+](=O)[O-])ccc1N=Nc1c(O)n(C)c2ccccc12 | 22.9% (inactive) | –
CCc1nonc1NC(=O)c1oc2ccc(Cl)cc2c1C | -4.03% (inactive) | –
N#CC1=C(N)Oc2[nH]c(=S)[nH]c(=O)c2C12C(=O)Nc1ccccc12 (centres undefined) | – | 39.8 µM (active)
COc1cccc(-n2c(N)cc(=O)nc2SCC(=O)Nc2cc(C)on2)c1 | 21.7% (inactive) | –
Cn1c(SCC(=O)c2ccc(F)cc2)nnc1-c1ccccn1 | -4.04% (inactive) | –
COc1ccc(NC(=O)c2sc3nc(C)nc(N4CCN(c5ccccn5)CC4)c3c2C)c(OC)c1 | -8.26% (inactive) | –
CCCc1cc(=S)n2c([nH]c3ccccc32)c1C#N | – | 56.2 µM (active)
CCC1=Nc2cc(C(=O)NCCN3CCCC3)ccc2Sc2ccc(C)cc21 | -8.33% (inactive) | –
Cc1ccc(NC(=O)/C(=C\c2ccccc2)NC(=O)c2ccco2)cc1 | 12.3% (inactive) | –
COc1ccc2oc(C(=O)NCC(Cc3ccccc3)N(C)C)c(C)c2c1 (centres undefined) | -0.769% (inactive) | –
COC(=O)c1cccc(NS(C)(=O)=O)c1 | 9.77% (inactive) | –
COc1ccc(S(=O)(=O)NCC(=O)NCc2cc(=O)n(C)c(=O)n2C)cc1F | 14.7% (inactive) | –
Cc1ccc(C2CC(=O)NC(SCC(=O)OCc3ccccc3)=C2C#N)o1 (centres undefined) | -27.5% (inactive) | –
CCOC(=O)N1CCC(NC(=O)c2ccc3nc(N4CCOCC4)sc3c2)CC1 | 6.95% (inactive) | –
